The source of these data is PubChem BioAssay (EPA / NIEHS).

SMILES strings stand for the structures. Values joined by “and” are separate entries in the source; they are usually repeats but may differ in a detail not shown here. Identical values can stand only once. Records with an inconclusive call do not appear. More than one record can exist for a structure, and the calls need not agree. Active and inactive are the calls of the source. How the source made its calls: active means hit-call score of the fitted dose curve at least 0.9, where 1 is the maximum; inconclusive means response in the unintended direction; inactive means score below 0.9.

Chain of Cellular tumor antigen p53 (Homo sapiens) (P04637 whole entry, looked up): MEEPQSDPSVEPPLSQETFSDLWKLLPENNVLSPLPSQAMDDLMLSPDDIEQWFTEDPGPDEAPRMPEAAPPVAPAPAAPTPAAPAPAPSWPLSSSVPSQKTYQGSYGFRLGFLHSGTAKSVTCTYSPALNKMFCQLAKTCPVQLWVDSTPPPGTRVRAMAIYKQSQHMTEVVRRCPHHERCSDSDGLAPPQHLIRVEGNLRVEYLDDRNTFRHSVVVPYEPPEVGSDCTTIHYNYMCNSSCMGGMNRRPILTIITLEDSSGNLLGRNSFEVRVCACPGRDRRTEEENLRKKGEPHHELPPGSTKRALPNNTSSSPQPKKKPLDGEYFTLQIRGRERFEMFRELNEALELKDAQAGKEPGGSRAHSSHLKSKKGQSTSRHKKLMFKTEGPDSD

For one assay, the target named is Cellular tumor antigen p53 (Homo sapiens) (UniProt P04637). Put plainly: TOX21_p53_BLA_p2_ratio: Tox21 HCT-116 p53 Agonism Beta-lactamase Assay, Ratio, Phase 2 (AID 2283592). In a few lines:
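Human colon HCT116 cells with an inducible p53 beta-lactamase reporter are exposed to test chemicals for 16 h at 37C. Reporter induction is read as the 460/530 nm emission ratio after CCF4-AM loading, normalized to DMSO.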
Take `Nc1ccc([N+](=O)[O-])cc1O`: the result was inactive.

In the case of `CC/C=C\CCOC(=O)c1ccccc1`, the result was inactive. What is called AC50 is the midpoint of the concentration-response curve, whichever way the signal moves. As to `CCN(CC)c1ccc2c(C)cc(=O)oc2c1`, the AC50 is 36.8 µM (active) and 44.9 µM (active). Consider `CCc1ccc(C(c2ccc(CC)cc2)C(Cl)Cl)cc1`, for which the outcome was inactive. On the same count and under the same terms, then `CCCCCC=O`, with “inactive”; and `Oc1ccc(Nc2ccccc2)cc1`, with “inactive”; and `O=C(C=Cc1ccccc1)OCC=Cc1ccccc1`, with “inactive”. `CCCCCCCCCCCCCCCC[N+](C)(C)Cc1ccccc1`: the AC50 was 64.7 µM (active) and the outcome was inactive. Take `CCC(=O)OCCc1ccccc1`: the outcome was inactive. Same read-out and setting: as for `Nc1cc(Cl)c(N)c(Cl)c1`, the entry is “inactive”; as for `CCCCNc1ccccc1`, “inactive”; as for `Nc1ccc(S(=O)(=O)Nc2nccs2)cc1`, “inactive”.

Test system in the next assay: not listed separately
Put plainly: TOX21_p53_BLA_p3_viability: Viability Assessment in the Tox21 HCT-116 p53 Agonism Beta-lactamase Assay, Phase 3 (AID 2283593).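 Further: cells exposed to compound for 16 h before reading.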 The gist of the method: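 HCT116 cells, 4000/well, dosed 5 h after plating by pin transfer (217-fold dilution from DMSO stock) and incubated 16 h at 37C, 5% CO2. Viability read as ATP luminescence with CellTiter-Glo after 30 min at room temperature.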
As for `Nc1ccc([N+](=O)[O-])cc1O`, the result was inactive.

As to `CCN(CC)c1ccc2c(C)cc(=O)oc2c1`, the result was inactive. On the same count and under the same terms, as for `CCc1ccc(C(c2ccc(CC)cc2)C(Cl)Cl)cc1`, the entry is “inactive”; as for `Oc1ccc(Nc2ccccc2)cc1`, “inactive”; as for `O=C(C=Cc1ccccc1)OCC=Cc1ccccc1`, “inactive”. In the case of `CCCCCCCCCCCCCCCC[N+](C)(C)Cc1ccccc1`, the AC50 is 33.5 µM (active) and 9 µM (active). With `Nc1cc(Cl)c(N)c(Cl)c1`, the result was inactive. On the same count and under the same terms, as for `CCCCNc1ccccc1`, the entry is “inactive”; as for `Nc1ccc(S(=O)(=O)Nc2nccs2)cc1`, “inactive”.
